Compound activity deposited in PubChem BioAssay by National Center for Advancing Translational Sciences (NCATS).
Compounds with a hit are over-represented: about 9.3% of the library has one in this group of screens.
ELG1 genotoxic = induces genotoxicity in HEK293T cells with luciferase-tagged ELG1; HEK293T ELG1-luciferase reporter, luminescence, 16 h; Potency, µM (doses to about 46 µM), hits mostly activators; actives 1.3% (n = 330,000); AID 504466; further: nearly all actives have a fitted effect of over 60% in size
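Reporter readout depends on ELG1 protein level, which increases with genetic stress. After 16 hr compound exposure at 37 °C, luciferase activity was quantified using ONE-Glo.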
ELG1 DNA repair = ELG1-dependent DNA repair inhibition. actives 2.3% (n = 330,000). AID 504467. Potency, µM (top dose mostly 46.1 µM), hits mostly inhibitors. HEK293T ELG1-luciferase reporter, luminescence, 16 h; DNA damage induced by 5-fluorouridine; further: nearly all actives have a fitted effect of over 55% in size
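Quantitative HTS, concentration-response format. 2,000 cells/well co-treated with 5-fluorouridine and compound, 16 hr in 5% CO2 at 37 °C; ONE-Glo luminescence read after 30 min.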
Rab9 promoter act = activates the Rab9 promoter; Huh7 Rab9 promoter-luciferase reporter, luminescence, 24 h; Potency, µM (highest dose often 9.22 µM), most hits filed as activators; actives 2.8% (n = 320,000); further: nearly all actives have a fitted effect of over 60% in size
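Measured in stably transfected Huh7 cells bearing a Rab9 promoter–luciferase construct: 24 h compound treatment at 37 °C, followed by luminescence detection.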
NPC1 promoter act = NPC1 promoter activation; AID 485313; Potency, µM (top dose mostly 9.22 µM), most hits filed as activators; actives 2.4% (n = 320,000); Huh7 NPC1 promoter luciferase reporter, 24 h; further: nearly all actives have a fitted effect of over 60% in size
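Stably transfected Huh7 (NPC1 promoter→luciferase), 1500 cells/well in Opti-MEM + 10% FBS, 2 h settle, then compound 24 h at 37 °C. Luminescence after 10 min with Amplite reagent.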
SMN2 splice enh = enhancers of SMN2 splice variant expression; HEK293 SMN2-luciferase splicing reporter, luminescence, 30-36 h; Potency, µM (doses to about 46.1 µM), hits mostly activators; actives 2.8% (n = 210,000); AID 1458; further: nearly all actives have a fitted effect of over 55% in size
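qHTS luciferase splicing reporter: luminescence rises when SMN2 exon 7 is included in transfected HEK293 cells. Compound exposure lasted 30-36 h at 37C, with 4.5 mM final sodium butyrate as control, followed by a ONE-Glo read.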
FLuc counter = firefly luciferase modulation, counter-screen for miR-21 project; Potency, µM (highest dose often 57.5 µM), actives largely listed as inhibitors; actives 6.9% (n = 360,000); AID 588342; purified FLuc, Km substrates, luminescence inhibition; P08659; further: nearly all actives have a fitted effect of over 55% in size
Target sequence (P08659 whole entry, looked up): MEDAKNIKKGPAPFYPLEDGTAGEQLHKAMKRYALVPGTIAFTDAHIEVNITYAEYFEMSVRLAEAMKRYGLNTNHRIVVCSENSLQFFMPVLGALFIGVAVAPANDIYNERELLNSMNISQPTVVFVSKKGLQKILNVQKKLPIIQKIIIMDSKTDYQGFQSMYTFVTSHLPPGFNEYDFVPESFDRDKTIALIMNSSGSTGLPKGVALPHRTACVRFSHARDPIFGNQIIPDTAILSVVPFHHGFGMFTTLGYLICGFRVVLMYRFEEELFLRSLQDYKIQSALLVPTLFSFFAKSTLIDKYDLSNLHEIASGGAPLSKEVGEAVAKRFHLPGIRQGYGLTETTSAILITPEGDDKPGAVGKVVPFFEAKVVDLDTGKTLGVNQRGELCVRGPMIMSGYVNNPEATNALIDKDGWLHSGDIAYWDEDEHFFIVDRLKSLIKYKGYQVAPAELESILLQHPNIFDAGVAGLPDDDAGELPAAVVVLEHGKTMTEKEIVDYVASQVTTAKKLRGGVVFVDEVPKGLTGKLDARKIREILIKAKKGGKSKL
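Purified P. pyralis luciferase (10nM final) with 10uM D-luciferin and 10uM ATP (Km levels) in 50mM Tris acetate pH 7.5, 10mM Mg acetate, 0.01% Tween-20, 0.05% BSA; qHTS 6-point titration, ~60 µM downward; luminescence read.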
Numbers stand for hits; n = inactive; u = inconclusive; x = no result given; [ ] = remark or other dose. The call rests on the fitted dose curve; in most records, active means well fitted curve in the direction sought with a large enough effect; inconclusive means small, poorly fitted or top-dose-only effect, or another doubt; inactive means no such curve, though single readings can be large; an effect the other way counts as inactive or inconclusive.

SMILES	ELG1 genotoxic	ELG1 DNA repair	Rab9 promoter act	NPC1 promoter act	SMN2 splice enh	FLuc counter
COc1ccc(NC(=O)CSc2nnc(C3CCCCC3)o2)c(OC)c1	n	n	n	n	n	n
COc1ccccc1N1CCN(C(=O)c2cc3c(s2)CCCCC3)CC1	n	n	n	n	x	n
Cc1cccc(NC(=O)Nc2ccc(F)cc2)n1	n	u	u	u	n	8.5µM
Cc1ccc(Nc2nnc(SCc3cc(=O)n4ccsc4n3)s2)c(C)c1	n	n	n	n	n	n
CCCn1nc(C(=O)NC2CCCC2)c2ccccc2c1=O	n	u	x	x	x	x
Cc1cc(NC(=O)CSc2nnc(C)n2-c2ccccc2)no1	n	n	n	n	n	n
Cc1c(C(=O)Nc2ccc(Br)cc2)cnn1C	u	u	u	u	13µM	13µM
CCOC(=O)CNC(=O)c1c2c(nc3ccccc13)CCCC2	n	n	n	n	n	n
Cc1ccc(O)c(C(=O)c2cnn(C(=O)COc3ccc(Cl)cc3)c2)c1	n	16µM	n	n	n	n
Cc1ccc2nc(NC(=O)c3cccc(-c4cc5ccccc5oc4=O)c3)sc2c1	u	u	u	u	n	21µM
CCn1c(C)[n+](Cc2ccccc2)c2ccc(Cl)cc21	n	15µM	n	n	n	n
CN(CC(=O)Nc1ccccc1C(=O)NC1CC1)Cc1ccc(Cl)cc1	n	n	n	n	x	n
O=C(Nc1ccccc1)c1cccc(N2C(=O)C3C4C=CC(C5CC45)C3C2=O)c1 (stereo unspecified)	n	u	n	n	x	n
O=C(/C=C/c1ccco1)Nc1ccccc1C(=O)O	10µM	u	2.8µM	2µM	13µM	2.7µM
CCNc1ncc2nc(-c3ccccc3)c(=O)n(Cc3ccc(F)cc3)c2n1	x	x	x	x	n	x
O=C1CC(c2ccccc2)n2nc(NC(=O)c3cccnc3)nc2N1 (stereo unspecified)	n	u	n	n	n	n
Cc1ccc(-n2nccc2-c2nn(-c3cccc(C(F)(F)F)c3)c(=O)n(C)c2=O)cc1	n	n	n	n	n	n
COc1ccc(-c2cc(C(F)F)n3ncc(C(=O)N4CCSCC4)c3n2)cc1	n	16.4µM	n	n	n	n
COc1ccccc1C(=O)OCC(=O)NC(C)CCc1ccccc1 (stereo unspecified)	n	n	n[1.84 µM]	n	x	n
O=C(Nc1ccc(N2CCOCC2)c(Cl)c1)c1ncn[nH]1	n	u	n	n	n	21µM
O=C(Cn1cnc2ccccc21)Nc1cccc([N+](=O)[O-])c1	n	u	n	n	n	n
Cc1cc(C)nc(/N=C(/NC(=O)Nc2ccc(Cl)c(Cl)c2)Nc2ccccc2)n1	n	n	n	n	n	n
NC(=O)c1ccccc1NC(=O)/C=C/c1c(Cl)cccc1Cl	n	u	3.16µM	u	n	19µM
COc1ccc(N2CCN(C(=O)C3CCC(Cn4c(=S)[nH]c5ccccc5c4=O)CC3)CC2)cc1 (stereo unspecified)	n	u	n	n	n	n
COc1ccc(-c2cn(CC3CCCCC3)nn2)cc1	u	u	2.8µM	4µM	x	u
SMILES	ELG1 genotoxic	ELG1 DNA repair	Rab9 promoter act	NPC1 promoter act	SMN2 splice enh	FLuc counter
C=Cc1ccc(Cn2c(=O)cc(C)c3c(C)nn(C)c32)cc1	x	x	x	x	x	n
COc1ccc(-c2cc3ccc(OCC(N)=O)cc3oc2=O)cc1OC	n	u	n	n	x	u
O=C(COC(=O)Cc1ccccc1[N+](=O)[O-])NNC(=O)c1ccc([N+](=O)[O-])cc1	n	n	n	n	x	n
Cc1cccc(CNc2ncnc3ccc(-c4c(C)noc4C)cc23)c1	x	x	x	x	5.6µM	x
CC(=O)Nc1ccc(N=NC2C(=O)N(C(N)=S)N=C2C)cc1 (stereo unspecified)	u	u	u	u	x	12µM
CC1=C(C(=O)Nc2cc(C)ccn2)C(c2ccc(C)cc2)C2=C(CCCC2=O)N1 (stereo unspecified)	n	n	n	n	10µM	n
CCCOc1ccc(/C=N/Nc2ccccn2)cc1OC	u	u	2µM	u	10µM	3.38µM
O=C(CSc1nnc(Nc2ccccc2)s1)NC1CCS(=O)(=O)C1 (stereo unspecified)	n	n	x	x	x	x
CC(C)CC(=O)/C=C/n1c(=S)oc2ccccc21	n	u	n	n	n	0.95µM
Cc1ccc(C(=O)N/N=C2\CCCc3ccccc32)c(C)c1	n	u	u	2.8µM	13µM	6µM
Cc1cccc(-n2ncc3c(N4CCCCCC4)ncnc32)c1	x	x	x	x	x	0.6µM
CC(=O)Nc1ccc(S(=O)(=O)Nc2nc3ccc(C)cc3s2)cc1	n	n	n	n	n	n
N/C(=N\OC(=O)c1cccc(Br)c1)c1ccc(Br)cc1	n	u	n	n	n	u
COc1ccc(CN(C)C(=O)C23CC4CC(CC(Cl)(C4)C2)C3)c(OC)c1OC	n	26µM	n	n	x	n
CCCCC(=O)N(Cc1ccc(-c2ccccc2-c2nn[nH]n2)cc1)C(C(=O)O)C(C)C (stereo unspecified)	x	x	x	x	n	x
Cc1cc(C(=O)CN2C(=O)c3ccccc3S2(=O)=O)c(C)n1-c1ccccc1	n	u	n	n	n	2.1µM
Cc1cccc(OCC(=O)N/N=C\c2cn(C)c3ccccc23)c1	u	5.8µM	n	n	x	n
Clc1ccc(OCc2nc(-c3ccncc3)no2)c(Cl)c1	7.3µM	u	0.63µM	0.89µM	16µM	2.1µM
Fc1ccc(-n2[nH]nnc2=S)cc1N1CCCC1	n	n	n	n	n	24µM
O=C(COC(=O)COc1ccccc1)NCCc1ccccc1	n	n	n	n	x	n
Cn1c(-c2cc3ccccc3oc2=O)nc2ccccc21	u	u	3.5µM	4.5µM	x	21µM
Cc1ccc(NC(=O)CN(C)C(=O)c2ccccn2)cc1	n	n	n	n	x	n
Cc1ccc(-n2nnnc2SCC(=O)Nc2ccccc2-c2ccccc2)cc1C	n	u	n	n	n	n
CCOc1ccc(C(=O)c2cn(Cc3ccc(Cl)cc3)c3cc(OC)c(OC)cc3c2=O)cc1	x	x	x	x	n	n
O=C(Nc1ccccc1)c1ccc(-c2ccccc2Cl)o1	u	u	u	n	u	6µM
SMILES	ELG1 genotoxic	ELG1 DNA repair	Rab9 promoter act	NPC1 promoter act	SMN2 splice enh	FLuc counter
COc1cc(C(=S)N2CCCCC2)ccc1O	n	n	n	n	n	n
CCOC(=O)c1ccc(NC(c2ccc(N(C)C)cc2)P(=O)(OC(C)C)OC(C)C)cc1 (stereo unspecified)	n	n	n	n	n	n
COc1ccc(-c2csc3ncn(-c4ccccc4)c(=O)c23)cc1OC	n	n	n	n	x	n
Oc1cccc(/C=N/Nc2ccc(Cl)nn2)c1	u	u	n	n	x	u
COc1ccc(/C=C2\Sc3ccc(C(=O)N4CCOCC4)cc3N(C)C2=O)cc1	n	u	n	n	x	15.1µM
Cc1ccnc(NC(=O)c2cc([N+](=O)[O-])cc([N+](=O)[O-])c2)c1	n	n	n	n	n	n
CC(/C=N/NC(=O)Cc1cccn1C)=C\c1ccccc1	n	u	n	n	n	11µM
